Results reported in PubChem BioAssay AID1851 (National Center for Advancing Translational Sciences (NCATS), 2009).
Several values for one entry are separate records, joined by “and”; a condition that tells them apart may be missing. Equal values may be shown once. The campaign covered roughly 16,000 compounds. About 5,800 (36%) were called active. Roughly 23% stayed inconclusive and do not appear here. The list shows a part of the results. Unmarked numbers belong to inactive results. Calls follow the shape of the dose curve; as a rule, active = well fitted curve in the direction sought with a large enough effect; inconclusive = small, poorly fitted or top-dose-only effect, or effect the other way; inactive = no such curve, though single readings can be large or run the other way.

What follows are compounds tested against Cytochrome P450 2C19 (Homo sapiens) (UniProt P33261) (assay: Cytochrome panel assay with activity outcomes). Conditions: recombinant CYP, pro-luciferin dealkylation, luminescence, p450-cyp2c19; series mostly up to 57.1 µM; activity, negative = inhibition: at the top concentration.
Chain of Cytochrome P450 2C19 (Homo sapiens) (P33261 whole entry, looked up): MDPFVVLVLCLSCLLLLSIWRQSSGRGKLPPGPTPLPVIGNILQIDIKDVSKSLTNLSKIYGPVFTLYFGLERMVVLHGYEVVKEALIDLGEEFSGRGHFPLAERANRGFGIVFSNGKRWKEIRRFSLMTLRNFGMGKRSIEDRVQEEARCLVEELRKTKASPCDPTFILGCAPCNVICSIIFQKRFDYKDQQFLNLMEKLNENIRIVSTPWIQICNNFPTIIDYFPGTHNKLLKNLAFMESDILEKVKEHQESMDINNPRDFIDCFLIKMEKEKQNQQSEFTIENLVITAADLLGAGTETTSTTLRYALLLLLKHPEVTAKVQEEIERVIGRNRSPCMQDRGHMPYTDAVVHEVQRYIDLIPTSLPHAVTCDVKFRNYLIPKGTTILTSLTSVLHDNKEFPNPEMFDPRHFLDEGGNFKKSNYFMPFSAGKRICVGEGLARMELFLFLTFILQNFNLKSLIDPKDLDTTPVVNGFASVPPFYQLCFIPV
% is scaled to controls: 0 for no effect and ±100 for the full control effect.

SMILES	activity, negative = inhibition	AC50
C#C[C@@]1(O)CC[C@@H]2[C@@H]3CCC4=CC(=O)CC[C@@H]4[C@H]3CC[C@]21C	–	5.01 µM (active)
O=C1N=C(N2CCC(Cc3ccccc3)CC2)S/C1=C/c1cn[nH]c1-c1ccccc1	–	3.55 µM (active)
CCN1CCN(Cc2ccc(NC(=O)Nc3cccs3)cc2)CC1	-25%	–
C[N+]1(C)CCC(OC(=O)C(c2ccccc2)c2ccccc2)CC1	–	inactive
CN(C)c1ncc2nc(-c3ccc(F)cc3)c(=O)n(C3CC3)c2n1	-35.1%	–
CNc1ccnc(-c2ccccc2CN(C)C)n1	-8.21%	–
Cc1ccc(S(=O)(=O)N2CCC(C(=O)NCCCOC(C)C)CC2)cc1	-28.9%	–
COc1ccccc1OCCCOc1ccc([N+](=O)[O-])cc1Cl	–	0.316 µM (active)
O=C(CC(NS(=O)(=O)c1ccc(Cl)cc1)c1ccco1)NCc1ccco1 (stereo not given)	–	7.94 µM (active)
CON(C)C(=O)c1nnc2c(n1)[nH]c1ccccc12	-38.3% [at 11.4 µM]	–
COc1ccc(C(C(=O)NCc2ccccc2)N(Cc2cccs2)C(=O)c2cnccn2)cc1 (stereo not given)	–	7.08 µM (active)
COc1ccccc1NS(=O)(=O)c1cccc(C(=O)OCC(=O)Nc2cc(C)on2)c1	–	7.94 µM (active)
CN(C)CCn1c(CO)nc2c1c(=O)n(C)c(=O)n2C	29.8% [at 11.4 µM]	–
COC(=O)c1cc(C#N)c(NCc2ccc(Cl)cc2Cl)nc1C	-14%	–
Cc1ccccc1OCC(=O)NC(=S)Nc1ccc(Br)c(C)n1	-10.9%	–
CN1CCc2c(c3ccccc3n2C)C1	1.73%	–
COc1ccc2[nH]c3c(c2c1)CN(C)CC3	-22.7%	–
Cc1ccc(C(CC(=O)c2ccco2)SCCO)cc1 (stereo not given)	–	2.82 µM (active)
COc1cccc(Nc2ncc3nc(-c4ccc(Cl)cc4)c(=O)n(C4CC4)c3n2)c1	-31.9%	–
CN=C1S/C(=C\c2ccc(Sc3ccc(Cl)cc3)o2)C(=O)N1C	-21.7%	–
CCc1cc2c(=O)c(-c3cnn(-c4ccccc4)c3)coc2c(CN2CCOCC2)c1O	–	20 µM (active)
CCN(CC)S(=O)(=O)c1cccc2c(N(C)C)cccc12	–	3.98 µM (active)
COc1ccc2sc3ccccc3c(=O)c2c1OC	–	25.1 µM (active)
CC(C)C(=O)Cc1ccc2ccccc2n1	6.88% [at 11.4 µM]	–

SMILES	activity, negative = inhibition	AC50
Clc1ncccc1-c1nc2ccccc2n1Cc1ccccc1	–	28.2 µM (active)
CN(C)C(=O)c1ccc(-c2nccc(NCc3cccnc3)n2)cc1	–	inactive
C[C@@H](CC(=O)O)[C@@H](N)C(=O)O	-23%	–
O=C(CSc1ccc(Cl)cc1)Nc1cccc(NC(=O)c2ccco2)c1	–	2.51 µM (active)
N[C@H](C(=O)O)c1ccc(C(=O)O)c(O)c1	25.4%	–
COC(=O)C(NC(=O)c1ccccc1)=C1C=C(C)OC(C)=C1	-28%	–
CCOC(=O)c1oc2nc(CC(C)C)c3c(c2c1N)CCC3	–	11.2 µM (active)
O=C(Nc1ccc([N+](=O)[O-])cc1Cl)c1cc(Cl)ccc1O	–	inactive
COc1ccc(NC(=O)N2CC[C@@]3(CCCN(C(=O)c4cnccn4)C3)C2)cc1	17.4%	–
Cc1ccccc1-c1nc(Nc2ccncc2)c2ccccc2n1	-38%	–
Cc1ccc(C2(C)NC(=O)N(CC(=O)Nc3cc(C)on3)C2=O)cc1 (stereo not given)	-26.8%	–
COc1cc(OC)c(OC)cc1C=NCC1(c2ccccc2)CCCC1	–	inactive
C[C@@]1(C(=O)O)CCC[C@@H]1C(=O)O	40% [at 11.4 µM]	–
O[C@]1(c2ccccc2)c2ccccc2NC2=NCCN21	36.2% [at 11.4 µM]	–
Cc1ccc(Oc2nnc(-c3ccccc3)cc2C#N)cc1	-0.99%	–
N#Cc1c(-c2cccs2)nc(SCC(=O)c2cccs2)[nH]c1=O	–	15.8 µM (active)
Fc1ccc(Nc2ncncc2-c2ccoc2)cc1	-37.3%	–
CCCCCCCCN1C(=O)N(C)C(N(O)C(=O)NC)C1(C)C (stereo not given)	–	7.08 µM (active)
O=C1CN2CCN(CC2)CC(=O)Nc2ccc(cc2)S(=O)(=O)c2ccc(cc2)NC(=O)CN2CCN(CC2)CC(=O)Nc2ccc(cc2)S(=O)(=O)c2ccc(cc2)N1	-8.07% [at 11.4 µM]	–
O=S(=O)(NCc1cccnc1)c1ccc(Cl)nc1	–	31.6 µM (active)
O=S(=O)(c1ccccc1)c1cnn2c(C(F)(F)F)cc(-c3ccc(F)cc3)nc12	-26.6%	–
O=c1c2ccccc2nc(SCc2ccccc2Cl)n1Cc1ccccc1	–	2.82 µM (active)
Cc1c(C(=O)Nc2cccc(C(F)(F)F)c2)oc2ccc(S(=O)(=O)N3CCOCC3)cc12	–	7.94 µM (active)
C/C(=N/NC(=O)c1cccs1)c1ccc(NC(=O)COc2ccc(Cl)cc2Cl)cc1	–	14.1 µM (active)

SMILES	activity, negative = inhibition	AC50
CCOc1ccccc1NC(=O)C1Cc2ccccc2CN1S(C)(=O)=O (stereo not given)	–	7.94 µM (active)
O=C(c1ccncc1)N1CCC2(CC1)CCN(c1ncccn1)CC2	–	2.51 µM (active)
CC(C)Cn1c(-c2nn(C)cc2Cl)n[nH]c1=S	–	15.8 µM (active)
Cc1noc(C)c1CS(=O)(=O)c1ccc(Br)cc1	–	0.282 µM (active)
COc1ccc(NC(=O)N2CC[C@@]3(CCCN(C(C)=O)C3)C2)cc1	-14.5%	–
COc1ccc(-c2noc(CCCC(=O)NCCc3ccccc3)n2)cc1OC	–	7.08 µM (active)
COc1ccc(Nc2ncc3c(n2)CC(c2ccc(C)cc2)CC3=O)cc1 (stereo not given)	–	8.91 µM (active)
O=C(O)c1cccc(SSc2cccc(C(=O)O)c2)c1	-33.7% [at 11.4 µM]	–
CCCCCC1=C2CNC(C)(C(=O)OC)C=C2C(C)C1=O (stereo not given)	–	20 µM (active)
COc1ccccc1CN1CCC2(CC1)CCN(S(=O)(=O)c1ccccc1)CC2	18.2%	–
NC(=NC1C2CC3CC(C2)CC1C3)Nc1ccc(I)cc1 (stereo not given)	–	5.01 µM (active)
O=C(/C=C/c1ccccc1)N1CCN(Cc2nc3ccccc3c(=O)[nH]2)CC1	–	22.4 µM (active)
CS(=O)(=O)Nc1ccc(S(=O)(=O)N2CCOCC2)cc1	12.7%	–
COC(=O)c1ccccc1NC(=O)c1cc2nc(C3CC3)cc(C(F)(F)F)n2n1	-7.71%	–
COc1ccccc1CNc1ccnc(-c2ccoc2)n1	–	7.94 µM (active)
COC(=O)C1=C(C)NC(=O)NC1c1ccsc1 (stereo not given)	-26.2%	–
C#CCN(C)CCCOc1ccc(Cl)cc1Cl	–	5.01 µM (active) and 2.51 µM (active)
N[C@@H](CCCP(=O)(O)O)C(=O)O	-20.6%	–
NC(=O)C[C@H](N)C(N)=O	-4.71% [at 11.4 µM]	–
COc1ccc(Cl)cc1N=Nc1ncc[nH]1	14.7%	–
CC(=O)N1CCC[C@@]2(CCN(c3ccccc3)C2)C1	–	inactive
C=CCN(CC=C)CC(O)Cn1c2ccccc2c2ccccc21 (stereo not given)	–	0.562 µM (active)
COc1cc(/C=N/O)cc(Br)c1OCc1cccc(Cl)c1	–	2 µM (active)
CC1(C)C(=O)C(c2ccccc2)=C2CN3C(=O)N(CCc4ccccc4)C(=O)C3(Cc3ccc(C(F)(F)F)cc3)C=C21 (stereo not given)	-6.7%	–

SMILES	activity, negative = inhibition	AC50
O=C(c1cnc(-c2ccccc2)s1)c1ccc(Cl)cc1Cl	–	2.24 µM (active)
CCC(=S)/C=C1\Sc2ccccc2N1CCCS(=O)(=O)O	31%	–
CCOC(=O)C1=C(C)NC(C)=C(C(=O)OCC)C1c1sccc1C	–	1.78 µM (active)
CC(C)Cn1c(N)c(C(=O)CSc2ccc3c(c2)OCCO3)c(=O)n(C)c1=O	–	2.51 µM (active)
COc1cccc(C(=O)NCCN2CCN(c3ccc(Cl)cc3)CC2)c1	-19%	–
O=C(C1CCN(S(=O)(=O)N2CCOCC2)CC1)N1CCN(c2ccccc2)CC1	–	25.1 µM (active)
COc1ccc(/C=N/n2c(C)nnc2C)c(OC)c1	-23.3%	–
Cc1cccc(NC(=O)CCS(=O)(=O)c2cccc3nsnc23)c1C	–	14.1 µM (active)
COc1ccc(N2CCN(C(=S)Nc3cccc(C)c3)CC2)cc1	-9.17%	–
CCOC(=O)c1nnc(-c2ccccc2)nc1NCc1ccccc1	–	25.1 µM (active)
Cc1ccc(NC2=NC(c3ccccc3)n3c(nc(C)cc3=O)N2)c(C)c1 (stereo not given)	–	14.1 µM (active)
O=c1c(-c2cc(F)cc(F)c2)nc2cnc(Oc3ccccc3)nc2n1C1CC1	-24%	–
COc1cccc(-c2ccc3ncnc(NCCc4c[nH]c5ccc(OC)cc45)c3c2)c1	–	3.16 µM (active)
COc1cccc(N2CCN(C(=O)Nc3ccc4c(c3)NC(=O)CO4)CC2)c1	-26.8%	–
Cc1cc(C)c(C(N)=O)c(SCC(=O)c2ccc(Cl)cc2)n1	–	8.91 µM (active)
CCn1c(=O)[nH]c2ccccc21	-16.8%	–
Cc1nn(C(C)(C)C)c(OC(=O)c2ccco2)c1Sc1ccccc1	–	7.08 µM (active)
O=C(c1cc(C(F)(F)F)cc(C(F)(F)F)c1)N1CCC2(CC1)CN(Cc1ccccc1)C2	23.7%	–
COc1cc(-c2ccc(=O)[nH]n2)ccc1OC(F)F	-35% [at 25.6 µM]	–
CC(C)=CCC/C(C)=C/CO/N=C1/[C@H]2O[C@@H]2[C@@H](O)[C@H]2[C@H]1CCn1c(=O)n(-c3ccccc3)c(=O)n12	18.2% [at 11.4 µM]	–
CC1(C)O[C@@H]2O[C@H]([C@@H]3COC(C)(C)O3)[C@H](N)[C@H]2O1	14.5% [at 11.4 µM]	–
O=C(O)Cc1c[nH]c2ccc(O)cc12	36%	–
CCS(=O)(=O)N1CCC(C(=O)NCC2CCCO2)CC1 (stereo not given)	-8.97%	–
